# Results filed as inconclusive are left out. Active and inactive are the calls of the source. The calls were made as follows: active = hit-call score of the fitted dose curve at least 0.9, where 1 is the maximum; inconclusive = response in the unintended direction; inactive = score below 0.9.
# Target: Estrogen receptor (Homo sapiens) (UniProt P03372)
# Assay: ATG_ERa_TRANS: Attagene TRANS-FACTORIAL HepG2 Assay for human Estrogen Receptor alpha (ERa) (AID 2282970)
# Conditions: HepG2 Attagene TRANS ERa GAL4 reporter, mRNA
# Description: ATG_TRANS is a cell-based, multiplexed-readout assay that uses HepG2, a human liver cell line, with measurements taken at 24 hours after chemical dosing in a 24-well plate.ATG_ERa_TRANS is one of 30 assay component(s) measured or calculated from the ATG_TRANS assay. It is designed to make measurements of mRNA induction, a form of inducible reporter, as detected with fluorescence intensity signals by Reverse transcription polymerase chain reaction (RT-PCR) and Capillary electrophoresis technology.Data from the assay component ATG_ERa_TRANS was analyzed into 1 assay endpoint. This assay endpoint, ATG_ERa_TRANS, was analyzed in the positive analysis fitting direction relative to DMSO as the negative control and baseline of activity. Using a type of inducible reporter, measures of mRNA for gain-of-signal activity can be used to understand the reporter gene at the transcription factor-level as they relate to the gene ESR1. Furthermore, this assay endpoint can be referred to as a primary readout, because this assay has produced multiple assay endpoints where this one serves a reporter gene function. To generalize the intended target to other relatable targets, this assay endpoint is annotated to the nuclear receptor intended target family, where the subfamily is steroidal.
# Human liver HepG2 cells are transiently transfected with multiple reporter transcription units (MRTUs) in 6-well plates using FuGene 6 reagent (Roche; 3 ml FuGene/1 mg DNA). The MRTU constructs are regulated by a cis-regulating element (promoter). […] A major difference between the CIS and TRANS system is that in CIS activities of endogenous TFs are measured, whereas the TRANS assay evaluates changes in activities of exogenous, chimeric NR-Gal4 proteins. […] At the end of 24 hour incubation, total RNA was isolated using TriZol reagent (Invitrogen). The isolated RNA is then reverse-transcribed using oligo(dT) primer and Mo-MLV reverse transcriptase (Invitrogen) with DNAse I (Ambion) treatment for 30 min. The one-tenth of the produced cDNA was amplified by PCR using Taq DNA polymerase (Invitrogen) and two reporter sequence-specific primers. The PCR products were fluorescently labeled by primer extension with 6-arboxyfluorescein (6-FAM) 5'-labeled reporter sequence-specific primer (2 min at 95 C, 20 s at 68 C and 10 min at 72 C) and these products were digested with 5U of HpaI (New England Biolabs) for 2h at 37 C. […] The raw capillary electrophoresis data was processed using Attagraph software (Attagene).
# Chain of Estrogen receptor (Homo sapiens) (P03372 whole entry, looked up): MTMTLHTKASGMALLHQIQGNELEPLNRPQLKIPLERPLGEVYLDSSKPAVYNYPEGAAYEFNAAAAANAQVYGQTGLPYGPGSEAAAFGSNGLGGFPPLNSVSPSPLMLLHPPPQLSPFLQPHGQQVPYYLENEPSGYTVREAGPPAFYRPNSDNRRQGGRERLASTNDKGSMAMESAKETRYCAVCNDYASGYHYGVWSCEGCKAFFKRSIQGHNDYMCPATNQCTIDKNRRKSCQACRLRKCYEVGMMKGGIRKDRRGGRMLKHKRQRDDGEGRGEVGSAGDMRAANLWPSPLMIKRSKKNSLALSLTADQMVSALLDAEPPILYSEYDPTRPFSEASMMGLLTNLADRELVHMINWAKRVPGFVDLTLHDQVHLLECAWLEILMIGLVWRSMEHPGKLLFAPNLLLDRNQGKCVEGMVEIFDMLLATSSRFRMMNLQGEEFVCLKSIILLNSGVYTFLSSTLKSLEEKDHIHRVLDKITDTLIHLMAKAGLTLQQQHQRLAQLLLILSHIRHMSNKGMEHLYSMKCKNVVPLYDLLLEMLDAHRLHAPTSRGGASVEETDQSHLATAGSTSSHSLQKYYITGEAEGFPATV
SMILES,outcome,AC50
ClC1=C(Cl)C2(Cl)C3C(Cl)C=CC3C1(Cl)C2(Cl)Cl (centres undefined),inactive,
N#CC(Br)Br,inactive,
O=C(Nc1ccccc1)c1ccccc1I,inactive,
CC(C)COC(=O)c1ccccc1C(=O)OCC(C)C,inactive,
Cc1ccc([N+](=O)[O-])cc1,inactive,
CCOc1cccc(C2(N3CCN(c4ccccc4)CC3)CCC(C)CC2)c1 (centres undefined),inactive,
Brc1ccc(Oc2ccccc2)cc1,inactive,
O=C(Oc1ccc(Br)cc1)N1CCN2CCC1CC2,inactive,
[O-][Cl+]O,inactive,
OCCCBr,inactive,
CCCCCOC(=O)c1ccccc1C(=O)OCCCCC,inactive,
CNC(=O)Oc1cccc2c1OC(C)(C)C2,inactive,
COc1cc(C=O)cc2c1[C@H](COC(N)=O)[C@]1(OC(C)=O)ON2C[C@H]2[C@@H]1N2C(C)=O,inactive,
Nc1ccc(N=Nc2ccccc2)cc1,,33 µM (active)
CCCCCCCCn1sccc1=O,,16.9 µM (active)
O=[N+]([O-])C(Br)(CO)CO,inactive,
ClC1=C(Cl)[C@]2(Cl)[C@H]3[C@H]([C@@H]4C=C[C@H]3C4)[C@@]1(Cl)C2(Cl)Cl,,11.5 µM (active)
Clc1ccc(C(c2ccc(Cl)cc2)C(Cl)Cl)cc1,,16.2 µM (active)
CCCCCCCCCCCCCN1CC(C)OC(C)C1 (centres undefined),inactive,

# Reference: PubChem BioAssay (EPA / NIEHS)
